Among the test systems are SK-MEL-2 melanoma; EKVX NSCLC; SN12C renal; UO-31 renal; TK-10 renal; ACHN renal; A498 renal; CCRF-CEM leukemia; MOLT-4 leukemia; SR leukemia; RPMI-8226 leukemia; OVCAR-8 ovarian; OVCAR-5 ovarian; OVCAR-4 ovarian; SK-OV-3 ovarian; IGROV1 ovarian; HS 578T breast; NCI/ADR-RES ovarian; OVCAR-3 ovarian.
Test in all cases: NCI-60 one-dose screen, 48 h (100 = growth as untreated, 0 = no growth, -100 = all killed)
Holding throughout (details): 10 µM unless noted

Among the data in PubChem BioAssay (NCI) are growth values, retold here.

Compounds without any hit were thinned out: in the full panel of roughly 83,000, 20% have a hit.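 In brief: 96-well plates, 48 h treatment, single concentration, percent growth endpoint.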 Values without a mark were called inactive. The source made the active and inactive calls. How the source made its calls: active means growth percent below 10; inactive means the rest.

Consider `CCCCNC(=O)Oc1ccc(/C(=C(/CC)Cc2ccccc2)c2ccc(OCCCN(C)C)cc2)cc1`, for which the growth in the experiment on SK-MEL-2 melanoma is 86.8%; with EKVX NSCLC, 67.5%; in the experiment with SN12C renal it was 82.8%; in the experiment with UO-31 renal, 60.5%; with TK-10 renal it was 91.9%; in the experiment on ACHN renal, 92.5%. The growth with A498 renal was 76.2%; in the experiment on CCRF-CEM leukemia, 77.1%; in the experiment with MOLT-4 leukemia, 63.4%; in the experiment on SR leukemia it was 22%; with RPMI-8226 leukemia it was 42.8%; in the experiment on OVCAR-8 ovarian it was 87%. For the same compound, the growth was 85.6% with OVCAR-5 ovarian; 74.8% in the experiment with OVCAR-4 ovarian; 97.6% in the experiment with SK-OV-3 ovarian; 71.1% in the experiment on IGROV1 ovarian; 84.4% with HS 578T breast; 87.2% in the experiment on NCI/ADR-RES ovarian.
In the case of `O=C(O)c1cc2ccccc2cc1Nc1ccccc1`, the growth was 99.2% with SK-MEL-2 melanoma; 97.6% with EKVX NSCLC; 101% in the experiment with SN12C renal; 82.5% in the experiment on UO-31 renal; 127% with TK-10 renal; 98.8% with ACHN renal. The growth is 102% with A498 renal; 94.1% in the experiment with CCRF-CEM leukemia; 91.1% in the experiment on MOLT-4 leukemia; 97.8% with SR leukemia; 78.4% in the experiment with RPMI-8226 leukemia; 100% in the experiment with OVCAR-8 ovarian. Besides, the growth with OVCAR-5 ovarian is 90.8%; in the experiment with OVCAR-4 ovarian, 97.5%; in the experiment on SK-OV-3 ovarian, 106%; in the experiment with OVCAR-3 ovarian it was 108%; in the experiment on HS 578T breast, 121%; in the experiment with NCI/ADR-RES ovarian, 93%.
`CCC1S/C(=N\N=C(/C)c2ccco2)N(c2ccccc2)C1=O` (centres undefined): the growth in the experiment on SK-MEL-2 melanoma is 112%; in the experiment on EKVX NSCLC it was 109%; in the experiment on SN12C renal it was 141%; in the experiment on UO-31 renal, 94.8%; with TK-10 renal, 79.4%; in the experiment on ACHN renal it was 110%. Also, the growth is 160% in the experiment with A498 renal; -58.4% (active) in the experiment with CCRF-CEM leukemia; 78.7% in the experiment on MOLT-4 leukemia; 92.4% with SR leukemia; 60.4% in the experiment with RPMI-8226 leukemia; 106% with OVCAR-8 ovarian. Besides, the growth with OVCAR-5 ovarian was 105%; in the experiment on OVCAR-4 ovarian, 98.4%; with SK-OV-3 ovarian, 135%; in the experiment with HS 578T breast, 231%; in the experiment with NCI/ADR-RES ovarian it was 105%.
`O=C(Nc1ccc(F)cc1)Nc1ccc(Cl)c([N+](=O)[O-])c1`: the growth in the experiment on SK-MEL-2 melanoma is 2.67% (active); in the experiment on EKVX NSCLC, 15.8%; with SN12C renal, 15.8%; with UO-31 renal, 8.43% (active); in the experiment with TK-10 renal, 16.6%; in the experiment on ACHN renal, 4.79% (active). Also, the growth was 25.7% with A498 renal; 18.6% in the experiment on CCRF-CEM leukemia; 5.48% (active) in the experiment on MOLT-4 leukemia; -28% (active) in the experiment on RPMI-8226 leukemia; 17.8% in the experiment on OVCAR-8 ovarian; 44.3% in the experiment on OVCAR-5 ovarian. Moreover, the growth in the experiment on OVCAR-4 ovarian is 16.5%; in the experiment on SK-OV-3 ovarian, 34%; in the experiment on IGROV1 ovarian, 22.4%; in the experiment on OVCAR-3 ovarian, 10.1%; in the experiment on HS 578T breast, 55.8%; in the experiment on NCI/ADR-RES ovarian, 14.1%.
With `COc1cccc(/C=N/C(=S)NC2(C)C3CCC(C3)C2(C)C)c1O` (centres undefined), the growth with SK-MEL-2 melanoma is 82.1%; in the experiment on EKVX NSCLC, 102%; in the experiment on SN12C renal, 100%; with UO-31 renal it was 53%; in the experiment on TK-10 renal, 85.9%; in the experiment on ACHN renal, 69.9%. The growth in the experiment on A498 renal is 73.2%; in the experiment with CCRF-CEM leukemia, 57.3%; with MOLT-4 leukemia it was 63.8%; in the experiment with SR leukemia it was 38.4%; in the experiment on RPMI-8226 leukemia, 73.5%; in the experiment on OVCAR-8 ovarian, 85.4%. The growth in the experiment with OVCAR-5 ovarian is 102%; in the experiment with OVCAR-4 ovarian it was 45.5%; with IGROV1 ovarian, 64.3%; in the experiment with OVCAR-3 ovarian it was 73.2%; in the experiment on NCI/ADR-RES ovarian, 83.7%.
As to `O=C(Nc1ccc(Cl)c(Cl)c1)Nc1ccc(Cl)c([N+](=O)[O-])c1`, the growth with SK-MEL-2 melanoma is -43.4% (active); with EKVX NSCLC, 4.27% (active); with SN12C renal, 6.3% (active); in the experiment on UO-31 renal, 0.279% (active); in the experiment with TK-10 renal, -0.585% (active); in the experiment on ACHN renal, 1.36% (active). For the same compound, the growth was -25.9% (active) in the experiment on A498 renal; 1.21% (active) in the experiment on CCRF-CEM leukemia; -30.9% (active) in the experiment on MOLT-4 leukemia; -25.2% (active) in the experiment with SR leukemia; -36.2% (active) in the experiment on RPMI-8226 leukemia; 10.9% with OVCAR-8 ovarian. The growth in the experiment with OVCAR-5 ovarian is 11.9%; in the experiment on OVCAR-4 ovarian, 27.1%; in the experiment on SK-OV-3 ovarian, -11.7% (active); with IGROV1 ovarian, 15.8%; in the experiment on HS 578T breast, 7.04% (active); in the experiment with NCI/ADR-RES ovarian, -7.67% (active).
Turning to `O=C1C(SCCO)=C(SCCO)C(=O)N1c1ccc(-c2ccccc2)cc1`, the growth with SK-MEL-2 melanoma is -73.5% (active); with EKVX NSCLC, 129%; in the experiment on SN12C renal, 72.4%; in the experiment with UO-31 renal, -96.5% (active); in the experiment with TK-10 renal, -57.8% (active); with ACHN renal, -99.5% (active). In addition, the growth in the experiment on A498 renal is 105%; with CCRF-CEM leukemia it was -43.8% (active); in the experiment on MOLT-4 leukemia it was -33.6% (active); in the experiment with SR leukemia, -47.6% (active); in the experiment on RPMI-8226 leukemia, -14% (active); in the experiment with OVCAR-8 ovarian it was 3.35% (active). Also, the growth in the experiment on OVCAR-5 ovarian was 102%; in the experiment with OVCAR-4 ovarian it was 10.3%; with SK-OV-3 ovarian, 106%; with OVCAR-3 ovarian it was -92% (active); with HS 578T breast, -50.7% (active).
On to `c1cncc(-c2nc3ccccc3[nH]2)c1`, for which the growth in the experiment on SK-MEL-2 melanoma was 106%; in the experiment on EKVX NSCLC, 120%; in the experiment with SN12C renal it was 89.8%; in the experiment on UO-31 renal, 82.3%; in the experiment with TK-10 renal, 148%; with ACHN renal it was 91%. Also, the growth is 84.4% in the experiment on A498 renal; 110% in the experiment with CCRF-CEM leukemia; 97.4% in the experiment on MOLT-4 leukemia; 90.6% with SR leukemia; 75.3% in the experiment on RPMI-8226 leukemia; 98.4% in the experiment on OVCAR-8 ovarian. For the same compound, the growth is 86.5% in the experiment on OVCAR-5 ovarian; 104% in the experiment on OVCAR-4 ovarian; 95.3% in the experiment with SK-OV-3 ovarian; 98.6% with OVCAR-3 ovarian; 78.4% with HS 578T breast; 96.1% with NCI/ADR-RES ovarian.
On to `COc1cc2ncnc(Oc3ccc(NC(=O)Nc4ccc(CN5CCOCC5)c(C(F)(F)F)c4)c4ccccc34)c2cc1OC`, for which the growth with SK-MEL-2 melanoma was 52.1%; with EKVX NSCLC, 16%; with SN12C renal, 8.87% (active); in the experiment with UO-31 renal, -11.9% (active); with TK-10 renal, 12.7%; in the experiment with ACHN renal, -3.27% (active). In addition, the growth in the experiment with A498 renal is -11.3% (active); in the experiment with CCRF-CEM leukemia, 20.1%; with MOLT-4 leukemia, -20.7% (active); with RPMI-8226 leukemia, -20.4% (active); with OVCAR-8 ovarian, 18.9%; in the experiment with OVCAR-5 ovarian, 50.1%. For the same compound, the growth in the experiment with OVCAR-4 ovarian was 13.7%; with SK-OV-3 ovarian, -6.16% (active); in the experiment on IGROV1 ovarian, 6.05% (active); in the experiment with OVCAR-3 ovarian it was 31.9%; in the experiment on HS 578T breast it was 45.5%; in the experiment with NCI/ADR-RES ovarian, 21.8%.
